# High-throughput results: PubChem BioAssay, National Center for Advancing Translational Sciences (NCATS)
# Shown is part of a subset that was picked to be rich in hits.
# HT1080-NT tox: kills 2HG-producing HT-1080-NT fibrosarcoma cells; HT-1080-NT fibrosarcoma viability, CellTiter-Glo ATP luminescence, 48 h; Potency, µM (highest dose often 46.1 µM), for the others: at the highest dose activity, negative = less viability, usual class: cytotoxic; 1.6% of 360,000 active; AID 686970;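 further: NT is the 2HG producing partner of a matched IDH1 knockdown line; potency means the concentration at half of the fitted maximal effect; 0% = DMSO-treated cells and -100% = media-only wells without cells; nearly all actives have a fitted effect of over 55% in size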
#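 Luminescent CellTiter-Glo readout after 48 hours of compound exposure at 37 degrees C defined viability of HT-1080-NT cells. Activity was normalized to DMSO wells and cell-free media wells; concentration-response curves were fitted and assigned curve classes.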
# DT40 TDP1 no CPT: qHTS for Inhibitors of human tyrosyl-DNA phosphodiesterase 1 (TDP1): qHTS in cells in absence of CPT; DT40 Tdp1-/- hTDP1 cells, no CPT, ATP luminescence, 48 h; Potency, µM (highest dose often 46.2 µM), inactives show at the highest dose activity change, negative = growth inhibition, usual class: inhibitors; 15% of 420,000 active; AID 686978, 2013; further: potency means the concentration at half of the fitted maximal effect; nearly all actives have a fitted effect of over 55% in size
#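 Readout: luminescence from CellTiter-Glo after 30 min in the dark at RT. Cells: DT40 Tdp1-/- with stable hTDP1, 400/well. Exposure: compounds alone, ≥48 hr, 37 °C.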
# IL1B secr inh: blocks inflammasome-driven IL-1 beta release | 4.7% of 360,000 active | activity change, % at 57.5 µM | AID 743279 | THP-1 LPS/ATP IL-1B secretion, AlphaLISA, 16 h; active compounds read low; in the data active means activity change below about -50%; inconclusive means mostly about -30% to -49%
#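 THP-1 cells pretreated 1 hr with compounds (up to 57.5 uM final), then stimulated with LPS (250 ng/mL final) plus ATP (1.25 mM final); secreted IL-1B measured by AlphaLISA after 16 hr, decreased signal indicating inhibition.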
# HT1080 IDH1KD tx: HT-1080 IDH1 knockdown cell toxicity (counter line); AID 686971; HT-1080 IDH1 knockdown viability, ATP luminescence, 48 h; Potency, µM (highest dose often 46.1 µM), inactives show at the top dose activity, negative = toxicity, hits mostly cytotoxic; 2% of 360,000 active;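 further: potency means the concentration at half of the fitted maximal effect; 0% = DMSO wells and -100% = cell-free medium wells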
#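 HT-1080-IDH1KD cells (IDH1 knocked down), 750/well in RPMI with 5% FBS, treated with compound 48 h at 37 degrees C. Viability by CellTiter-Glo luminescence, normalised to DMSO and no-cell wells; concentration-response curves classed.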
# 12-LOX inh: inhibitors of human 12S-lipoxygenase ALOX12; P18054; purified 12hLO, xylenol orange hydroperoxide absorbance; Potency, µM (titrated, usually from 108 µM), without a hit: at the highest dose activity change, negative = inhibition, usual class: inhibitors; 1.1% of 580,000 active; AID 1671190; further: potency means the concentration at half of the fitted maximal effect
# Target sequence (P18054 whole entry, looked up): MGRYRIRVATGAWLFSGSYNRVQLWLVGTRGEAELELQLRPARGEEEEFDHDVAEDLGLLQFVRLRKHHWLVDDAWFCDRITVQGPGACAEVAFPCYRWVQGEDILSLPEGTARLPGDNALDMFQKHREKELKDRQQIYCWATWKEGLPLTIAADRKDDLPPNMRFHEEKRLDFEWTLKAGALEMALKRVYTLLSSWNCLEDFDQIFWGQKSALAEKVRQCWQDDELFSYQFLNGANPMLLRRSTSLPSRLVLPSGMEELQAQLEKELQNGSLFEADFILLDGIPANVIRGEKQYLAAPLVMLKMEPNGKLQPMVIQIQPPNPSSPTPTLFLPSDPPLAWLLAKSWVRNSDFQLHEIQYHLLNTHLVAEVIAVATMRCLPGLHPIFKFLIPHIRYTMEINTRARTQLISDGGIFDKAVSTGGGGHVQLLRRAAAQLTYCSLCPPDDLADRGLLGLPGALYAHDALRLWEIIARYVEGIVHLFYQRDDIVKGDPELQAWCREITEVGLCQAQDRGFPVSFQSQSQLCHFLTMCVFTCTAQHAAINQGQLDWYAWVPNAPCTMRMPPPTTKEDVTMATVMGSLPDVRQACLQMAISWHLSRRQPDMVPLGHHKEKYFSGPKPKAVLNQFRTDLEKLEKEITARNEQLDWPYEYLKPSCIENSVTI
#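 Purified human 12hLO (150 nM final) in 25 mM Hepes, 0.01% Triton X-100, pH 7.0 was preincubated 15 min at room temperature with compound. Then 40 uM arachidonic acid was added, 30 min. Hydroperoxide was read by Fe-XO absorbance ratio 573/405 nm.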
# TDP1 cell CPT: DT40-hTDP1 cell growth loss with CPT. chicken DT40 Tdp1-/-;hTDP1 cells + 20 nM CPT, ATP luminescence, 48 h. Potency, µM (doses to about 46.2 µM), without a hit: at the top dose activity change, negative = growth inhibition, actives largely listed as inhibitors. 12% of 420,000 active. AID 686979; further: potency means the concentration at half of the fitted maximal effect; nearly all actives have a fitted effect of over 55% in size
#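 Chicken DT40 Tdp1-/- cells complemented with human TDP1, 400 cells/well, exposed to compounds plus 20 nM camptothecin for at least 48 h at 37 C; viability read as ATP content by CellTiter-Glo luminescence.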
# * marks the source's active call; other numbers are inactive results; u = inconclusive; x = no result given; [ ] = another dose, or the depositor's remark. Unless noted, the call rests on the fitted dose curve; in most records, active means well fitted curve in the direction sought with a large enough effect; inconclusive means small, poorly fitted or top-dose-only effect, or another doubt; inactive means no such curve, though single readings can be large; an effect the other way counts as inactive or inconclusive. Unless noted, on the % scale 0 is the no-effect control and ±100 the full control effect.
SMILES,HT1080-NT tox,DT40 TDP1 no CPT,IL1B secr inh,HT1080 IDH1KD tx,12-LOX inh,TDP1 cell CPT
C[C@H](CO)N1C[C@H](C)[C@@H](CN(C)Cc2ccc(-c3ccccc3)cc2)Oc2c(NC(=O)Cc3ccccc3)cccc2C1=O,-8%,23µM*,-23,-19%,x,u
Cc1ccc(OCc2cc(C(=O)N3CCCC(C)C3)no2)cn1 (configuration not stated),-1%,21µM*,24,-1%,-17%,16µM*
O=C(c1cccc(Br)c1)N1CCN(c2ccccn2)CC1,11%,-24%,-1,4%,u,-18%
O=C(c1cccs1)N(Cc1ccccc1)Cc1ccccc1,x,x,x,x,2%,x
CCOC(=O)[C@]12CCCC=C1N(Cc1ccc(Cl)cc1Cl)C(=O)[C@H](CC(=O)NCCC(C)C)C2,u,21µM*,u,u,-12%,u
CNS(=O)(=O)c1cc(NC(=O)C2Cc3ccc(C)cc3S2)ccc1C (configuration not stated),x,x,x,x,-6%,x
COc1ccc(C2=C(Nc3ccc(Br)c(C)c3)c3ccccc3C2=O)cc1,x,12µM*,x,x,-22%,7.3µM*
Cc1cc(C)c2c(c1)NC(C(=O)O)C1CC=CC21 (configuration not stated),9%,-20%,-1,-4%,7.9µM*,u
O=C([C@@H]1C[C@H](Oc2cccnc2)CN1C(=O)c1ccncc1)N1CCOCC1,x,x,x,x,9%,x
CCc1ccc(N/C=C(/C#N)c2nc(-c3ccc(C)c(C)c3)cs2)cc1,x,x,x,x,15%,x
NC(Cc1ccc(C(F)(F)F)cc1)c1csc(Nc2ccc(C(=O)c3ccccc3)cc2)n1 (configuration not stated),u,u,-70*,u,u,u
CCOC(=O)c1c(C)[nH]c(CCC(=O)Nc2ccc(C)c(F)c2)c1C,x,15µM*,x,x,u,21µM*
CCc1ccc(-n2nc(C)c3c2NC(=O)CC3C(=O)c2ccc(CC)s2)cc1 (configuration not stated),x,x,x,x,-21%,x
COc1ccc(N=Cc2sc(O)c3ccccc23)cc1,-11%,u,-83*,-5%,u,u
Cc1ccc(C)c(C(=O)/C=C\N(C)C)c1,x,x,x,x,28%,x
CC[C@H]1c2[nH]c3ccccc3c2C[C@@H]2C(=O)N(c3ccc(F)cc3)C(=O)N21,-1%,u,10,-10%,-6%,16µM*
COc1ccc(-c2csc(N(CCc3ccc(OC)c(OC)c3)C(=O)COc3ccccc3)n2)cc1,5%,16µM*,7,12%,0%,u
CCOCC(=O)N1C[C@@H](Oc2ccccc2)C[C@H]1C(=O)NCCOC,x,x,x,x,15%,x
Cc1cc(C)n(CC(O)Cn2c3ccccc3c3ccccc32)n1 (configuration not stated),-15%,u,-18,u,-13%,-13%
COCc1cn(C[C@H]2C[C@@H](NC(=O)C(C)C)[C@H](O)[C@@H]2O)nn1,x,x,x,x,17%[176 µM],x
CC(NC(=O)NCC(=O)NCC(F)(F)F)c1cccc(C(F)(F)F)c1 (configuration not stated),x,x,x,x,-38%,x
CCOc1cc(C(=O)Nc2ccc(NC(=O)c3cc4ccccc4o3)c(OC)c2)cc(OCC)c1OCC,x,u,x,x,-16%,u
CCOc1ncccc1C(=O)Nc1ccc2c(c1)OCO2,0%,-16%,11,-11%,5%,1%
CN(C)c1ccc(C=c2c3ccccc3n3c2cc(-c2ccccc2)[n+]3C)cc1,u,0.37µM*,-102*,21µM*,40µM*,0.58µM*
COc1ccccc1N1CCN([C@H]2[C@@H]3OC[C@@H](O3)[C@@H](NCc3ccco3)[C@@H]2O)CC1,x,x,x,x,61%[176 µM],x
SMILES,HT1080-NT tox,DT40 TDP1 no CPT,IL1B secr inh,HT1080 IDH1KD tx,12-LOX inh,TDP1 cell CPT
Cc1cccn2c(=O)c(C=O)c(N3CCSCC3)nc12,-6%,-17%,-50*,-3%,0%,-27%
COc1cc(NC(=O)CSc2nc3[nH]ncc3c(=O)n2-c2ccccc2C)cc(OC)c1OC,-8%,u,1,-16%,-4%,u
O=C(c1cnc2c(O)cccn2c1=O)N1CCC2(CC1)OCCCC2O (configuration not stated),x,x,x,x,112%,x
Cc1ccc([N+](=O)[O-])cc1NC(=O)CN(C(=O)c1ccc(Cl)cc1)C1CCCCC1,-14%,18µM*,-28,u,0%,21µM*
CC(=O)Cc1c(C)n[nH]c1C,x,x,x,x,4%,x
CN(C)c1ccc(N=Nc2ccc(C(=O)O)cc2)cc1,4%,2%,31,2%,-19%,0%
COc1ccc(-c2cc(C(F)(F)F)n3nc(C(=O)N4CCN5CCCC5C4)cc3n2)cc1OC (configuration not stated),-1%,u,-24,-6%,1%,u
Fc1ccc(C(CCCn2nnc(-c3cccnc3)n2)c2ccc(F)cc2)cc1,-16%,21µM*,u,u,u,16µM*
CCOC(=O)c1c(NC(=O)c2cc(-c3ccccc3)on2)sc2c1CCCC2,x,3%,x,x,-18%,-14%
COc1ccc(-c2cc(=O)oc3c4c(ccc23)OCN(Cc2cccc(OC)c2)C4)cc1,x,16µM*,x,x,u,10µM*
CCOc1ccccc1C(=O)N(CN1CCCC1=O)c1ccc(C)c(Cl)c1,15%,3.7µM*,25,0%,-16%,3.7µM*
CCCN1CCN(CCCNC(=O)c2ccc3c(c2)sc2nc(-c4ccc(OCC)cc4)cn23)CC1,x,2.9µM*,x,x,1%,1.8µM*
O=C(NCCc1ccc(F)cc1)C(=O)NCC(c1ccco1)S(=O)(=O)c1cccs1 (configuration not stated),x,u,x,x,-1%,u
COc1cc(Nc2c(C#N)cnc3c(OC)cccc23)cc(OC)c1OC,x,x,x,x,3.2µM*,x
Cc1ccc(C(=O)/C=C/c2cccc3ccccc23)o1,x,x,x,x,16µM*,x
CC1CCN(S(=O)(=O)c2ccc(C(=O)Nc3nnc(-c4ccccn4)o3)cc2)CC1,-10%,u,27,-9%,3%,u
CCCn1cc(S(=O)(=O)c2ccc(OC)cc2)c(=O)c2cc(F)c(N3CCCC(C)C3)cc21 (configuration not stated),x,18µM*,x,x,-7%,u
